SMILES strings stand for the structures. ± gives the standard deviation of the averaged measurements. Over roughly 1,900 compounds, “relative cell viability (CellTiter-Glo), compound alone” has its median near 1; the lowest 2% begin near 0.16. This is one part of a sample in which the lowest values are shown more often than they occur.

From the supplement of paper PMC9399229 come the findings set out here.

In this assay the test system is Hep3B. Kind of assay: relative cell viability (CellTiter-Glo), compound alone (fraction); higher = more viable cells (less growth inhibition). To be noted: cabozantinib 0 µM; 4 days. (ATP-based viability assays read luminescence as a measure of living cells.)
`C[C@@H]1O[C@@H](O[C@H]2C[C@@H](O)[C@]3(CO)[C@H]4[C@H](O)C[C@]5(C)[C@@H](C6=CC(=O)OC6)CC[C@]5(O)[C@@H]4CC[C@]3(O)C2)[C@H](O)[C@H](O)[C@H]1O` [Ouabain] displayed a relative cell viability of 0.103 ± 0.0012. The result for `CCN(Cc1ccc(Cl)nc1)/C(=C/[N+](=O)[O-])NC` [Nitenpyram] reads 0.914 ± 0.12.

In turn, `COC(=O)C1=CCCN(C)C1` [Arecoline] registered a relative cell viability of 1.02 ± 0.074. In the case of `CCN1CCN(C(=O)Cc2ccc(Nc3ncc(F)c(Nc4ccc(C(=O)Nc5ccccc5Cl)cc4)n3)cc2)CC1` [Aurora A Inhibitor I] it was 0.328 ± 0.1; in that of `CC(C)[C@]12O[C@H]1[C@@H]1O[C@]13[C@]1(O[C@H]1C[C@H]1C4=C(CC[C@@]13C)C(=O)OC4)[C@@H]2O` [Triptolide (PG490)], 0.179 ± 0.009. Take `O=C1C=CC[C@@H]2[C@H]3CCCN4CCC[C@@H](CN12)[C@@H]34` [Sophocarpine]: the relative cell viability worked out at 1.02 ± 0.17.

Compound `CN1CCc2cc3c(cc2C1C1OC(=O)c2c1ccc1c2OCO1)OCO3` (single isomer, unassigned; (+)) [(+)-Bicuculline] yielded a relative cell viability of 1.1 ± 0.094. The result for `CCOC(=O)c1cncn1[C@H](C)c1ccccc1` [Etomidate] reads 1.24 ± 0.049; that for `CCOc1ccccc1-n1c(C(C)N2CCN(C(=O)COc3ccc(Cl)cc3)CC2)nc2ccccc2c1=O` (stereo not given) [Erastin], 1.21 ± 0.063; that for `C[C@H]1CCC/C=C/[C@@H]2C[C@H](O)C[C@H]2[C@H](O)/C=C/C(=O)O1` [Brefeldin A], 0.111 ± 0.0018. In the case of `CN1CCN(c2nc3ccccc3nc2Cl)CC1` it was 1.13 ± 0.04; in that of `C[C@@H]1[C@H](O)[C@@H](C)/C=C/C=C/CC/C=C/C=C/C=C/C=C/[C@H](O[C@H]2O[C@@H](C)[C@H](O)[C@@H](N)[C@H]2O)C[C@@H]2O[C@](O)(C[C@@H](O)[C@H](O)CC[C@@H](O)C[C@@H](O)C[C@@H](O)CC(=O)O[C@H]1C)C[C@H](O)[C@H]2C(=O)O` [Nystatin (Fungicidin)], 1.06 ± 0.15; in that of `CCN1CC2(OC(=O)c3ccccc3NC(C)=O)CCC(OC)C34C1C(CC23)C1(O)CC(OC)C2CC4C1(O)C2OC` (stereo not given) [Lappaconite HBr], 0.984 ± 0.092. In the case of `Cn1cc(C2=C(c3cn(C4CCN(Cc5ccccn5)CC4)c4ccccc34)C(=O)NC2=O)c2ccccc21` it was 1.29 ± 0.031.

Compound `O=c1[nH]c2ccc(Cl)cc2c(N[C@@H]2CN3CCC2CC3)c1-c1nc2ccccc2[nH]1` displayed a relative cell viability of 0.13 ± 0.018. `COc1cc([C@@H]2c3cc4c(cc3[C@H](O)[C@H]3COC(=O)[C@@H]23)OCO4)cc(OC)c1OC` [Picropodophyllin (PPP)] yielded a relative cell viability of 0.7418 ± 0.0018. The result for `CC(C)OC(=O)[C@H](C)N[P@](=O)(CO[C@H](C)Cn1cnc2c(N)ncnc21)Oc1ccccc1` [Tenofovir Alafenamide (GS-7340)] reads 1.12 ± 0.17; that for `[O-][n+]1ccccc1[S-].[O-][n+]1ccccc1[S-].[Zn+2]` [Zinc Pyrithione], 0.0193 ± 0.0014. In the case of `CN1[C@@H]2CC(O)C[C@H]1[C@@H]1O[C@@H]12` (stereo not given in full) [Scopine] it was 1.05 ± 0.1; in that of `c1ccc([C@@H]2C[C@H]2NC2CCNCC2)cc1`, 0.9895 ± 0.0065.
